# Rows were chosen to be rich in hits. Some 3.5% of all compounds tested hit in one or more screens of this group.
# BoNT-F LC inh – BoNT/F light chain protease inhibitors, primary screen, biochemical, flow cytometry, MLPCN library | Botulinum neurotoxin type F light chain protease (Clostridium botulinum) | Multiplex microsphere protease cleavage assay | inhibition, % at 10 µM | 360,000 tested, 0.22% active; in the data active means inhibition above about 35%, passing the limit was not always enough; inconclusive means no clear call, values can overlap the other calls; further: plate controls were buffer without enzyme for full effect and enzyme alone for no effect
# BoNT A protease – BoNT/A light chain protease inhibitors, primary screen, biochemical, flow cytometry, MLPCN library. multiplex microsphere protease substrate cleavage. inhibition, % at 10 µM. 360,000 tested, 0.17% active. AID 588499, 2011; further: plate controls were buffer without enzyme for full effect and enzyme alone for no effect
# Anthrax LF inh2 – Bacillus anthracis LF protease inhibitors, primary screen, biochemical, multiplex microsphere, MLPCN library. multiplex microsphere protease cleavage assay. 360,000 tested, 0.12% active. inhibition, % at 10 µM. Lethal factor (Bacillus anthracis), P15917; further: plate controls were buffer without enzyme for full effect and enzyme alone for no effect
# Target sequence (P15917 whole entry, looked up): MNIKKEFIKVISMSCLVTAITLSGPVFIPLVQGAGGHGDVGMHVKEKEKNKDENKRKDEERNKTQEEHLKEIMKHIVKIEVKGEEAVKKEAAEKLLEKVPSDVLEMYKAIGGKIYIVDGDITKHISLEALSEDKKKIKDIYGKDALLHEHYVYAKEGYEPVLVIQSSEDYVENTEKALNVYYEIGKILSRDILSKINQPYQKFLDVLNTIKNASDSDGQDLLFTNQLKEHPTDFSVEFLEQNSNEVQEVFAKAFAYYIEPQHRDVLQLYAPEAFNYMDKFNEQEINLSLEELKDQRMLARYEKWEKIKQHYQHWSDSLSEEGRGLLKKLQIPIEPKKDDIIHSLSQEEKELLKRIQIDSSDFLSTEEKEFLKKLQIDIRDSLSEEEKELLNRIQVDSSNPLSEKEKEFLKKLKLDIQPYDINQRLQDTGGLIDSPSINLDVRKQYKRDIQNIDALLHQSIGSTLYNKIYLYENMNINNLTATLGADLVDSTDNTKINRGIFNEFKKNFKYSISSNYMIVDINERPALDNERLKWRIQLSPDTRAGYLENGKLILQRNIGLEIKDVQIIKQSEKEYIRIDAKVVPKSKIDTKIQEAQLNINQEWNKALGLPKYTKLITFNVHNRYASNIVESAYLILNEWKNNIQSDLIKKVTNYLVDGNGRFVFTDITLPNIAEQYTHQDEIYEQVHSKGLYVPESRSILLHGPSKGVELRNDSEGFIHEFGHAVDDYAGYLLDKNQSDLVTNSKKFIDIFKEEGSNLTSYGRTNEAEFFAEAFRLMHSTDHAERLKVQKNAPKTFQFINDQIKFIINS
# Autofluor counter – flagged as autofluorescent in microsphere protease counterscreen; compound autofluorescence counterscreen, microsphere flow cytometry; stronger effect = higher value; AID 624483; fluorescence intensity (no concentration beside the values); 360,000 tested, 3.1% active; in the data active means fluorescence intensity above about 16000; inconclusive means no clear call, values can overlap the other calls
# * hit, by the source's call; ? = inconclusive. Unless noted, no stated cut-off is given here; in the data, active means inhibition above about 30%; inconclusive means no clear call, values can overlap the other calls; inactive means below that.
SMILES,BoNT-F LC inh,BoNT A protease,Anthrax LF inh2,Autofluor counter
C[C@H]1CN([C@@H](C)CO)C(=O)c2cc(C#CC3(O)CCCC3)cnc2O[C@H]1CN(C)C(=O)C1CC1,-2,0,-5,4000
COc1cc(C2SCC(=O)Nc3c2c(C)nn3-c2ccccc2)cc(OC)c1OC (centres undefined),4,3,-2,19341*
O=C(/C=C/c1ccco1)NC(=S)Nc1ccccc1N1CCOCC1,0,0,1,23214*
CCN(CC)S(=O)(=O)c1ccc(C(=O)OCCN2C(=O)c3cccc4c(N5CCOCC5)ccc(c34)C2=O)cc1,20,35*,28,7204
O=c1[nH]c2ccc(S(=O)(=O)Nc3ccccc3O)cc2[nH]1,-1,2,15,3478
CCOC(=O)c1[nH]c(C)c(C(=O)N2CCN(C(=O)c3ccco3)CC2)c1C,10,0,0,7638
CCC(Oc1ccccc1)C(=O)Nc1ccc(S(=O)(=O)NCC2CCCO2)cc1 (centres undefined),1,1,-4,20336*
O=C(C1CC(c2ccccc2O)=NO1)N1CCCC1 (centres undefined),3,0,0,7759
Cn1ccnc1SCC(=O)Nc1cccc(O)c1,0,-2,-3,17009*
COCC(=O)Nc1nc2n(n1)C(c1ccccc1)CC(c1ccc(OC)cc1)N2 (centres undefined),2,0,1,11249
Cc1ccc(N(C(C)C(=O)N2CCCCC2)S(C)(=O)=O)cc1C (centres undefined),4,2,2,22154*
CCCCn1c(=NC(C)=O)c(C#N)cc2c(=O)n3cccc(C)c3nc21,-4,1,-5,3842
COC(=O)c1ccc(NS(=O)(=O)c2ccc(OC)cc2)cc1,0,?,-1,22817*
COc1ccc(Cl)cc1NC(=O)NCc1ccco1,-5,0,-2,2318
CCc1nc2ccc(C(=O)Nc3cccc(NS(C)(=O)=O)c3)cn2c1N(CC)CCOC,-1,0,-3,4011
NC(=O)c1ccc(NC(=O)COC(=O)CCC2CCCC2)cc1,0,0,-2,3929
COc1ccccc1CN1CC(C(=O)NCC2(O)CCCCC2)CCC1=O (centres undefined),-2,0,-4,3873
Cn1c(=O)c2cc(S(=O)(=O)NC(Cc3ccccc3)C(=O)NCc3ccco3)ccc2n(C)c1=O (centres undefined),-5,0,6,5559
CCOC(=O)C1=CCN(S(=O)(=O)c2ccccc2C)C1c1ccc(Cl)cc1 (centres undefined),2,0,-3,6242
O=C1CC(N2CCN(c3ccccn3)CC2)C(=O)N1c1ccc(F)cc1 (centres undefined),-4,-1,-10,3392
CC(C)(C)OC(=O)C[C@H]1C/C=C\C[C@@H](CC(=O)N(CCO)Cc2ccccc2)C(=O)NC[C@@H](c2ccccc2)OC1=O,-4,0,0,3723
N#Cc1c(N)[nH]c(C(=O)c2ccccc2)c1-c1ccccc1Br,-4,0,-14,6017
O=C(Nc1ccc(Cl)cc1Cl)c1n[nH]c(Cn2cncn2)n1,-3,?,3,20568*
CCOC(=O)N1CCC(n2c(SCC(=O)NCCC3=CCCCC3)nc3ccccc3c2=O)CC1,9,7,-1,19812*
CNC[C@@H]1OCc2cnnn2CCCC(=O)N([C@H](C)CO)C[C@H]1C,0,0,-6,3741
SMILES,BoNT-F LC inh,BoNT A protease,Anthrax LF inh2,Autofluor counter
Cc1ccc(NC(=O)CSc2nnc(-c3ccc(S(=O)(=O)N4CCOCC4)cc3)n2C)cc1,2,?,-5,19086*
COc1ccc(NC(=O)c2cccnc2Cl)c(S(=O)(=O)N2CCOCC2)c1,4,2,0,22564*
CC(C)Nc1nc(NC(C)C)nc(Oc2ccc(=O)n(C)n2)n1,-1,0,-2,4206
O=[N+]([O-])c1ccc(N2CCCCC2)c(Cl)c1N1CCCCC1,-1,1,2,19380*
COCCn1c(SCC(=O)Nc2c(C)n(C)n(-c3ccccc3)c2=O)nnc1-c1ccncc1,2,-1,-9,3722
CCC(=O)N1CCN(c2ccc(NC(=O)c3ccc4c(c3)OCO4)cc2)CC1,2,0,0,4365
O=C(CN1C(=O)/C(=C/c2ccccc2)SC1=S)Nc1cccnc1,-2,0,-2,2473
CSc1nc2ccc(Cl)cc2[nH]1,9,5,-9,20323*
COc1cc(/C=C2/SC(=S)N(CC(=O)Nc3cccnc3)C2=O)cc(OC)c1OC,30,31*,15,2639
COCCn1nnnc1CN(Cc1ccco1)Cc1cc2cc3c(cc2[nH]c1=O)OCO3,-1,0,0,23147*
O=C(CSc1nnnn1-c1ccccc1)NCCCN1CCCC1=O,4,0,2,2835
CCOC(=O)c1cccc(NC(=O)/C=C/c2cccc([N+](=O)[O-])c2)c1,2,0,-1,19203*
O=C1NC[C@H](CCCCN2C[C@H](Cc3ccc(O)cc3)N(CC3CCCCC3)C(=O)C2=O)N(CC2CCCCC2)C1=O,6,0,-5,5404
CNS(=O)(=O)c1ccc(CNC[C@H]2O[C@@H](n3ccc(N)nc3=O)[C@H](O)[C@@H]2O)cc1,-6,0,-2,3928
O=C(c1cccn2c(=O)c3ccccc3nc12)N1CCN(c2ccccn2)CC1,-2,-3,2,23291*
N#Cc1c(N)nc2c(c1-c1ccncc1)CCCCCC2,-2,-1,-3,23466*
CCOC(=O)c1cccc(NC(=O)c2cc3sccc3n2C)c1,-12,?,-4,26158*
Cc1ccc(S(=O)(=O)N2CCN(C(=O)C3COc4ccccc4O3)CC2)cc1C (centres undefined),5,?,-3,19329*
Cc1ccc(NC(=O)N2CCC(C(=O)NCCC3=CCCCC3)CC2)cc1,-3,0,-3,16684*
Cc1cc(C(=O)N2CCCC2C(=O)O)c(C)o1 (centres undefined),3,2,-3,22740*
Cc1nn(Cc2ccc(Cl)c(Cl)c2)c(C)c1NC(=O)c1cc(-c2ccc3c(c2)OCO3)on1,9,?,-19,19313*
O=C(O)C1C2C=CC(C2)C1C(=O)Nc1cccc(C(F)(F)F)c1 (centres undefined),50*,3,2,3235
CCOC(=O)c1[nH]c(C)c(C(=O)N2CCN(c3cccc(Cl)c3)CC2)c1C,1,2,0,19964*
O=C(CN1C(=O)CCSc2ccccc21)Nc1ccc2c(c1)OCCO2,-7,-1,-7,16584*
Cn1cc(CCC(=O)N2CCC3(CC2)OCCO3)c2ccccc21,-2,1,1,23713*
SMILES,BoNT-F LC inh,BoNT A protease,Anthrax LF inh2,Autofluor counter
COC(=O)CN1C(=O)COc2ccc(S(=O)(=O)N3CCCCC3)cc21,6,0,-8,4147
O=C(NCCCn1ccnc1)c1ccccc1Br,-13,0,5,3273
O=[N+]([O-])c1ccc(Cl)c(/C=N/N2CCN(Cc3ccccc3Cl)CC2)c1,1,-1,-4,2546
COc1ccc(S(=O)(=O)Nc2ccc(NC(C)=O)cc2)cc1Cl,-3,1,1,4604
C=CCNC(=O)c1onc(CS(=O)(=O)c2cc(C)cc(C)c2)c1C(=O)NCC=C,8,0,6,3903
COc1cc2c(cc1OC)[C@@H](Cc1ccc(OCCC#N)cc1)N(C)CC2,40*,-1,-1,3356
O=C(O)C1CCCCC1C(=O)NCCCn1ccnc1 (centres undefined),0,0,-3,11201
O=C(NCc1ccco1)c1noc2c1CCCC2,2,0,0,11017
CNc1cncc(-c2cccnc2)n1,-2,0,7,3923

# High-throughput results from PubChem BioAssay.
